# Hits are enriched below; roughly 2.3% of the tested compounds scored in any of these assays.
# CHRM1 PAM: potentiates human M1 receptor response to acetylcholine; CHO-K1 hM1, Fluo-8 calcium fluorescence, ACh EC20; 0% = ACh EC20, 100% = maximal ACh; activation, % at 3 µM; actives 0.088% (n = 360,000); in the data active = activation above about 19%, passing the limit was not always enough
# Target sequence (P11229 whole entry, looked up): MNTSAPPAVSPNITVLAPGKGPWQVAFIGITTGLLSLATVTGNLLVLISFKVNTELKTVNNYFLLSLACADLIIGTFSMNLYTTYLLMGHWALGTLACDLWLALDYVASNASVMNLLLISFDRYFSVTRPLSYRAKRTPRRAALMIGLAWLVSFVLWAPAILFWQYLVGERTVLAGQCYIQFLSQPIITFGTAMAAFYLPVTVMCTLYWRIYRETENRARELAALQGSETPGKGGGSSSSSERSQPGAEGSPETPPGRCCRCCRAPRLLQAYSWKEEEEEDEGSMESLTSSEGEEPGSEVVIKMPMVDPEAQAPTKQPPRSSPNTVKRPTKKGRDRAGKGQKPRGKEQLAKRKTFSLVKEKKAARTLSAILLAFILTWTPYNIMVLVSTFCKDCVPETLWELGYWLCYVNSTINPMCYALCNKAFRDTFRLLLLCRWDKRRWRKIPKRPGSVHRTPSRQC
# CHO-K1 Ca antag: nonselective inhibitor or artifact in parental CHO-K1 cells; ATP-induced calcium, Fluo-8 fluorescence; inhibition, % at 3 µM; actives 0.6% (n = 360,000); AID 602250;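 active = inhibition above a per-plate cutoff, the plate's mean sample inhibition plus 3 SD, cut at about 24% in these data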
# CHRM1 agonist: activates human CHRM1 receptor; CHO-K1 hM1, Fluo-8 calcium fluorescence, agonist mode; 0% DMSO, 100% acetylcholine EC100; activation, % at 3 µM; actives 0.33% (n = 360,000);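 active = activation above the run's mean compound activation plus 3 SD, cut at about 16% in these data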;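 note: peak over basal fluorescence ratio within a 140 s kinetic read after compound addition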
# M1 antag: blocks human M1 muscarinic receptor. actives 1.3% (n = 360,000). P11229. inhibition, % at 3 µM. CHO-K1 hM1, Fluo-8 calcium fluorescence, ACh EC80 antagonist. AID 588852;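 active = percent inhibition above its own plate's cutoff, namely the mean of that plate's compound wells plus 3 SD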;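 note: peak over basal fluorescence ratio during 140 s after agonist addition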
# M1 ag parental: nonselective activator or artifact in parental CHO-K1 cells. Fluo-8 calcium fluorescence; scaled to maximal ATP response, vehicle zero. activation, % at 3 µM. actives 0.48% (n = 360,000); in the data active = activation above about 15%;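 note: untransfected CHO-K1 host cells lacking M1 receptor as counterscreen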
# M1 PAM parental: M1 PAM counterscreen hit in parental CHO-K1 cells. actives 0.02% (n = 360,000). activation, % at 3 µM. AID 602247. ATP EC20, Fluo-8 calcium fluorescence; 0% at ATP EC20, 100% at ATP max;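 active = activation above the run cutoff, the mean activation of all test compounds plus 3 SD, cut at about 40% in these data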;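 note: peak over basal fluorescence ratio in a 140 s read after ATP addition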
# A number is an active result; - = inactive; . = no result shown.
SMILES,CHRM1 PAM,CHO-K1 Ca antag,CHRM1 agonist,M1 antag,M1 ag parental,M1 PAM parental
O=C(Cn1ncc2c([nH]c3ccccc32)c1=O)N1CCN(c2ccccn2)CC1,-,-,-,-,-,-
OC(CCN1CCOCC1)(c1ccc(Cl)cc1)C1CCCCC1 (stereo unspecified),-,-,-,82,-,-
Cc1ccc(CNC(=O)CCNS(=O)(=O)c2cccc3nsnc23)cc1,-,-,-,-,-,-
O=C(Nc1ccccc1Cl)Oc1ccc(-c2ccccc2)cc1,-,-,-,-,-,-
C[C@H]1CN([C@@H](C)CO)C(=O)CCCn2nncc2CO[C@H]1CN(C)C(=O)Nc1cccc(Oc2ccccn2)c1,-,-,-,-,-,-
O=C1N/C(=N\S(=O)(=O)c2ccccc2)S/C1=C\c1cc([N+](=O)[O-])ccc1O,-,-,32,-,19,-
CCOc1ccc(NS(=O)(=O)c2ccc(NC(=S)NC(=O)CC(C)C)cc2)cc1,-,-,17,-,-,-
CC(=O)Nc1ccc(C(=O)OCCCOC(=O)c2ccc(NC(C)=O)cc2)cc1,-,-,-,-,-,-
Cc1ccc(-c2nn(-c3ccccc3)cc2C(=O)Nc2ccc(C)c(S(=O)(=O)N3CCOCC3)c2)cc1,-,24.5,-,-,-,-
CCOC(=O)C1CCCN(C(=S)Nc2cccc(Cl)c2C)C1 (stereo unspecified),-,-,68.2,56.9,-,-
COC(=O)C(CCSC)NC(=O)c1cc2c(n(-c3ccccc3)c1=O)CC(C)(C)CC2=O (stereo unspecified),-,27,-,-,-,-
O=C(O)Cc1ccc(NC(=S)Nc2ccc(Br)cc2Cl)cc1,-,-,-,-,-,-
Cc1ccc(NC(=O)C2CCN(S(=O)(=O)c3ccc(N4CCCC4=O)cc3)CC2)cc1Cl,-,32,-,47,16,-
COc1cc2c(cc1OC)CN(c1nc(CN3CCCCC3)nc3sc4c(c13)CCCC4)CC2,-,-,-,-,20,-
CCOC(=O)C1CCCN(C2CC(=O)N(c3ccc(C(C)C)cc3)C2=O)C1 (stereo unspecified),-,-,17.5,-,-,-
Cc1csc2ncnc(N3CCN(S(=O)(=O)c4cccc(C(F)(F)F)c4)CC3)c12,-,26,-,47,-,-
Cc1[nH]c2ccccc2c1Cc1nnc(SCc2ccccc2)o1,-,-,-,-,-,-
O=C(O)CC(NS(=O)(=O)Cc1ccccc1)c1cccc([N+](=O)[O-])c1 (stereo unspecified),-,-,-,-,-,-
Cc1ccccc1Nc1nnc(SCc2cc([N+](=O)[O-])cc3c2OCOC3)s1,-,-,-,41,-,-
Cc1nc2c(-c3ccccc3)c(C)nn2c(C)c1CCC(=O)NCc1ccco1,-,-,-,-,-,-
COc1ccc(C(CNC(=O)Cc2ccc(-c3ccccc3)cc2)N(C)C)cc1 (stereo unspecified),-,-,-,42,-,-
Cc1nn(C)c(C)c1N1C(=O)c2cccc3c(Br)ccc(c23)C1=O,-,-,-,-,-,-
CCOc1ccc(Br)cc1S(=O)(=O)NCC(c1ccc(OC)cc1)N1CCOCC1 (stereo unspecified),-,-,-,-,-,-
CC(C(=O)Nc1nc(-c2ccc(F)c(F)c2)cs1)N1C(=O)C2CC=CCC2C1=O (stereo unspecified),-,-,-,31,-,-
COc1ccc(C2(C)NC(=O)N(CC(=O)c3cc(C)n(C4CC4)c3C)C2=O)cc1OC (stereo unspecified),-,-,-,-,-,-
SMILES,CHRM1 PAM,CHO-K1 Ca antag,CHRM1 agonist,M1 antag,M1 ag parental,M1 PAM parental
COc1ccc2c(c1)C1(Nc3ccccc3-c3nc4ccccc4n31)C(=O)N2 (stereo unspecified),-,-,-,-,37,-
CC(C)(C)C1N=C(c2ccc3ccccc3c2)OC1=O (stereo unspecified),-,-,-,-,-,-
O=C(c1ccco1)N1CCN(CC2CC3C=CC2C3)CC1 (stereo unspecified),-,-,-,29.4,-,-
CCCc1nc(NCc2ccncc2)c2nnn(Cc3ccccc3F)c2n1,-,-,-,-,-,-
O=C(CN1CCCC(O)C1)N1c2ccccc2Sc2ccc(C(F)(F)F)cc21 (stereo unspecified),-,-,-,99,-,-
CN(C)c1ccc(CN2CCCCCC2)cc1,-,-,-,45,-,-
O=C1CCCN1CCCNCC(=O)N1c2ccccc2Sc2ccccc21,-,-,-,77,-,-
Cn1c(C(=O)NCCCN2CCc3ccccc3C2)cc2c(=O)n(C)c3ccccc3c21,-,-,-,34,-,-
Cc1[nH]c(=S)[nH]c(=O)c1Cc1c(O)ccc2ccccc12,27.4,-,35.0,-,-,-
Cc1csc2c(N3CCN(C(=S)Nc4ccc(C(F)(F)F)cc4)CC3)ncnc12,-,27.8,-,-,-,-
CC1CCCC(NC(=O)CN2CCN(S(=O)(=O)c3cccs3)CC2)C1C (stereo unspecified),-,-,-,-,-,-
CC(C)c1ccc(CN2CCC(Oc3ccc(C(=O)N4CCCC4)cc3)CC2)cc1,-,-,-,81,-,-
CCC(CO)NCc1cc(OC)c(OCC(=O)NCCc2ccccc2)cc1Br (stereo unspecified),-,-,-,-,-,-
OCCCc1n[nH]c(=S)n1-c1ccccc1,-,-,-,-,-,-
CC(C)C(=O)c1cn(CC(=O)N2CCCc3ccccc32)c2ccccc12,-,-,-,-,-,-
O=C(CSc1nnc(NC(=O)c2c(F)cccc2F)s1)NC1CCCCC1,-,-,-,-,-,-
CN1CCN(c2ccc(S(=O)(=O)N3CCCCC3)cn2)CC1,-,-,-,-,-,-
CCCCn1nnnc1C(c1ccc(OC)cc1)N1CCN(C/C=C/c2ccccc2)CC1 (stereo unspecified),-,-,-,55,-,-
Cc1cc2c(cc(C(=O)N3CCC(C(=O)N4CCCC4)CC3)n2Cc2c(F)cccc2Cl)o1,-,-,-,30,-,-
CCCS(=O)(=O)N1CCCC(C(=O)NCCN(Cc2ccccc2)C(C)C)C1 (stereo unspecified),-,31.9,-,-,-,-
CC1=CCC(C(=O)N/N=C/c2cccs2)C(c2ccc(F)cc2)C1 (stereo unspecified),-,-,-,-,-,48
CCCCn1c2ccc(F)cc2c2nnc(SCCN3CCOCC3)nc21,-,-,-,-,-,-
COc1cc(/C=C2\SC(=S)N(C(C(=O)O)c3ccccc3)C2=O)ccc1O (stereo unspecified),-,-,17,-,29,-
COC(=O)c1ccc(CN2CCC(Oc3cccc(C(=O)N4CCCC4)c3)CC2)cc1,-,-,-,94.4,-,-
CCc1cccc(CC)c1NC(=O)C1CCN(C(=O)c2ccco2)CC1,-,-,-,-,-,-
